# Assay outcomes from PubChem.
# In the library only some 4% were active in any assay of this set; here they are far more common.
# tim10-1 inh – growth inhibitors of tim10-1 mutant yeast; S. cerevisiae tim10-1 ts strain growth, BacTiter-Glo, 24 h; inhibition, % at 20 µM; 330,000 compounds, 2.2% hits;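 active = inhibition of at least 40%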;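 note: mutant grown at 25 °C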
# TIM10 inh – inhibits growth of TIM10 yeast strain; 330,000 compounds, 1.4% hits; inhibition, % at 10 µM; S. cerevisiae TIM10 strain growth, BacTiter-Glo luminescence, 24 h;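 active = inhibition of 40% or more at the single tested concentration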;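 note: wild-type TIM10 isogenic control strain grown at permissive 25 °C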
# NALP1 yeast inh – NALP1 inhibition; AID 2071; 280,000 compounds, 0.61% hits; S. cerevisiae NALP1/ASC/caspase-1 growth, X-gal OD620, 72 h; inhibition, % at 10 µM; in the data active = inhibition mostly above about 24%, no sharp cut-off; inactive = mostly below about 32%
# tim23-1 inh – inhibits growth of tim23-1 mutant yeast | AID 463212 | 330,000 compounds, 1.3% hits | S. cerevisiae tim23-1 growth, BacTiter-Glo luminescence, 24 h | inhibition, % at 20 µM;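 active = growth inhibition of the mutant yeast at or above 50%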;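 note: temperature-sensitive mutant grown at 25 °C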
# NLRP3 yeast inh – blocks the NALP3 inflammasome reconstituted in yeast. Yeast reconstituted NLRP3/ASC/caspase-1, beta-gal luminescence, 24 h. inhibition, % at 10 µM. 330,000 compounds, 0.39% hits. AID 2825;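 active = inhibition of 50% or more; inactive = inhibition below 50%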
# tim10-1 conf – confirmation of tim10-1 mutant yeast growth inhibitors. shares compounds with tim10-1 inh. S. cerevisiae tim10-1 ts strain growth, BacTiter-Glo, 24 h. inhibition, % at 20 µM. 7,400 compounds, 56% hits. AID 463213;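 active = inhibition of yeast growth at or above a set limit in either of two repeat tests at 20 µM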;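 note: tim10-1 mutant grown at permissive 25 °C to find synthetic lethal compounds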
# A number is an active result; 0 = inactive; - = not tested or not shown.
SMILES,tim10-1 inh,TIM10 inh,NALP1 yeast inh,tim23-1 inh,NLRP3 yeast inh,tim10-1 conf
CCOC(=O)n1c(=O)n(Cc2ccccc2Cl)c2ccccc21,42.7,0,0,0,0,33.3
CC(C(=O)NCc1ccc(Cl)cc1)n1cccc1C(=O)c1ccccc1 (stereo not given),41.0,0,0,0,0,0
CCOC(=O)CC(=O)CSc1nc2cc(C)ccc2cc1C,44,0,0,0,0,0
CCCCCCNC(=O)c1c(O)c2cccc3c2n(c1=O)CCC3,0,0,0,0,0,-
CCN1CCN(S(=O)(=O)c2ccc(OC)c(NC(=O)c3ccccc3F)c2)CC1,0,0,-,0,0,-
Cc1cc(N2CCCC2)nc(SCC(=O)c2ccccc2)n1,0,0,0,0,0,-
Cc1cc(C)n(S(=O)(=O)c2cc(Cl)ccc2Cl)n1,40,0,0,0,0,0
Cn1ncc(Cl)c1C(=O)Nc1cc(C(F)(F)F)ccc1F,47,0,0,0,0,0
O=c1c2ccccc2ncn1CCCCOc1ccc(Br)cc1,0,0,0,0,0,-
CCN1CCc2c(sc(NC(=O)c3cc4ccccc4cc3OC)c2C(N)=O)C1,0,0,0,0,0,-
Cc1cccc(CCNC(=O)c2cccc3c2C(=O)N(C2CCCCC2)C3)c1,52,0,0,0,0,0
Cc1ccc(NC(=O)c2ccc(Cl)c(N3C(=O)C=CC3=O)c2)cc1,67.7,0,0,0,0,78.8
COc1ccc(S(=O)(=O)N2CCc3ccccc32)cc1C(=O)N1CCOCC1,0,0,-,0,0,-
COc1cc(/C=C/C(=O)c2cccc([N+](=O)[O-])c2)cc(OC)c1OC,53,0,0,0,0,41
COc1ccc(CN2C(=O)c3c(c(C)n(C)c3C)C2C(=O)NC2CCC(C)CC2)cc1 (stereo not given),42,0,0,0,0,0
O=S(=O)(Nc1nc(-c2sccc2Cl)cs1)c1cc(Cl)ccc1Cl,43,0,0,0,0,0
O=C(Nc1ccccc1Cl)C(Cl)C(=O)c1ccccc1 (stereo not given),42,0,0,0,0,31
CC(C(=O)C12CC3CC(CC(C3)C1)C2)N1CCOCC1 (stereo not given),0,0,0,0,0,-
O=C(Nc1nc(-c2cc(Cl)sc2Cl)cs1)c1ccccc1,44,0,0,0,0,0
N#CCC(=O)c1ccccc1Oc1ccc(Cl)cc1,50,0,0,0,0,29
CCOC(=O)c1sc(NC(=O)CCN2CCN(CC)CC2)c(C(=O)OCC)c1C,0,0,0,0,0,-
CCOC(=O)c1ccc(NC(=O)CC2COc3ccccc3O2)cc1 (stereo not given),41,0,0,0,0,0
O=C(N/N=C/c1c(Cl)cccc1Cl)c1cccc(F)c1,0,0,0,0,0,-
COc1cnc(-c2ccccn2)nc1Sc1ccccc1Cl,47,0,0,0,0,34
CCc1[nH]nc2c1C(c1ccc(C)o1)C(C#N)=C(N)O2 (stereo not given),0,0,0,0,0,-
SMILES,tim10-1 inh,TIM10 inh,NALP1 yeast inh,tim23-1 inh,NLRP3 yeast inh,tim10-1 conf
C=CCNC(=S)N1CCN(Cc2ccc3c(c2)OCO3)CC1,0,0,0,0,0,-
CCNc1nc(NCC)n2c(SCC(=O)Nc3ccc(C)cc3Br)nnc2n1,0,0,-,0,0,-
COc1ccc2nc(SCC(=O)NC(C)c3ccccc3)[nH]c2c1 (stereo not given),0,0,-,0,0,-
CCOC(=O)N1CCC(NC(=O)c2ccc3c(c2)N=C(C)c2c(C)ccc(C)c2S3)CC1,44,0,0,0,0,0
C=C1CCC[C@]2(C)C[C@H]3OC(=O)C(CNCC(C)C)[C@H]3CC12 (stereo not given in full),42,0,0,0,0,36
CCCc1cc(C(=O)Nc2cccc([N+](=O)[O-])c2)cs1,41,0,0,0,0,31
Cc1ccc2c(CC(=O)O)coc2c1C,41.1,0,0,0,0,0
O=C(O)CC/C(=N\NC(=O)c1ccccc1Br)c1ccccc1,0,0,0,0,0,-
COC(=O)c1c(C)nc2ccccc2c1C(=O)O,0,0,0,0,0,-
COc1ccc(CN(C2CCCC2)S(=O)(=O)c2ccc(-n3cnnn3)cc2)cc1,40,0,0,0,0,35
Cc1cc(C)cc(NC(=O)Nc2c(Br)cnn2C)c1,0,0,0,0,0,-
CC(C)(O)CC[C@H](OC(=O)c1ccccc1)[C@](C)(O)[C@H]1CC[C@@]2(O)C3=CC(=O)[C@@H]4C[C@@H](O)[C@H](O)C[C@]4(C)C3CC[C@]12C (stereo not given in full),0,0,0,0,0,-
O=C(O)Cc1coc2ccc3ccccc3c12,44,0,0,0,0,48
Cc1cc(C)n(S(=O)(=O)c2ccc(C(C)(C)C)cc2)n1,43,0,0,0,0,38
COc1ccc(Cl)cc1NC(=O)C(C)OC(=O)C1=NNC(=O)CC1 (stereo not given),0,0,-,0,0,-
N/C(=N\OC(=O)c1cccc([N+](=O)[O-])c1)c1cccnc1,0,0,0,0,0,-
CCCCNc1c(-c2ccc(OC)c(SC(C)CC)c2)nc2ccc(Cl)cn12 (stereo not given),0,0,-,0,0,-
CSc1cccc(NC(=O)CCCn2c(=O)c3cccn3c3cccnc32)c1,0,0,0,0,0,-
c1ccc(Cn2nnc3c(N4CCC5(CC4)OCCO5)ncnc32)cc1,42,0,0,0,0,0
COc1ccccc1C(=O)NC(=O)Nc1c(C)cc(C)cc1C,42.4,0,0,0,0,39.7
CCCn1c(C)nc2c(c1=O)c1nc3ccccc3nc1n2CCC1=CCCCC1,49,0,0,0,0,0
Cc1ccc(OCC(O)CNC2CCCC2)cc1C (stereo not given),0,0,0,0,0,-
O=C(Nc1sc2c(c1C(=O)c1ccc(Cl)cc1)CCCC2)c1cccnc1,41,0,0,0,0,0
CC(C)(C)c1ccc(-c2n[nH]c(=S)n2Cc2ccccc2)cc1,45,0,0,0,0,38
COc1ccc(-c2oc3ncnc(NCCCN(C)C)c3c2-c2ccc(OC)cc2)cc1,40,0,0,0,0,42
SMILES,tim10-1 inh,TIM10 inh,NALP1 yeast inh,tim23-1 inh,NLRP3 yeast inh,tim10-1 conf
Cn1c(NCCCO)nc2c(c1=O)C1(CCCCC1)Cc1ccccc1-2,54,0,0,0,0,38
O=[N+]([O-])c1c(NCCCO)cc(Sc2nc3ccccc3s2)c2nonc12,85,0,0,0,0,85
O=c1[nH]c(SCc2ccccc2Cl)nc2c1CCC2,0,0,0,0,0,-
CN(Cc1ccccc1)C(=O)c1ccc(NC(=O)Cc2cccc(NC(=O)C3CCN(C(=O)C4CCCC4)CC3)c2)cc1,0,0,-,0,0,-
CC(C)Nc1nc(-c2ccccc2)nc(-n2ccnc2)n1,40.5,0,0,0,0,0
CCNC(=O)COc1ccc(/C=C2\COc3ccccc3C2=O)cc1OC,46,0,0,0,0,0
COc1ccc(N2CCC(CNC(=O)Nc3ccc(OC)cc3OC)C2)cc1 (stereo not given),0,0,0,0,0,-
